Measurements as given in PubChem BioAssay AID1159580 (chemical genetic matrix, 2015).
Hit rate of the full screen: of about 5,500 compounds, about 2,000 (36%) were called active. Inconclusive results (about 18%) are left out. Rule as the data show it: active = normalized growth mostly below about 0.91 (no sharp cut-off); inconclusive = no clear call, values can overlap the other calls; inactive = mostly above about 0.92. This is one part of the list.

Test: chemical genetic growth profiling, strain panel (AID 1159580);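 also: tested at 20 µM; growth read once vehicle control cultures reached saturation at 30 °C; 1 = growth at the plate median or of vehicle wells; lower values mean less growth of the strain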
Conditions: growth OD

Measured: normalized growth

O=C(O)CN(CC(=O)O)Cc1cc2c(-c3ccccc3C(=O)O)c3cc(CN(CC(=O)O)CC(=O)O)c(=O)cc-3oc2cc1O
inactive: S. cerevisiae deletion strains, locus YJR043C, strain POL32, stronger effect = lower value 1.01 | S. cerevisiae deletion strains, locus YJR075W, strain HOC1, stronger effect = lower value 1.03 | S. cerevisiae deletion strains, locus YKL009W, strain mrt4, stronger effect = lower value 1.02 | S. cerevisiae deletion strains, locus YKL068W, stronger effect = lower value 1.01 | S. cerevisiae deletion strains, locus YKL085W, strain MDH1 (second series), stronger effect = lower value 1.01 | S. cerevisiae deletion strains, locus YKL085W, strain MDH1, stronger effect = lower value 1.01 | S. cerevisiae deletion strains, locus YKL160W, strain elf1, stronger effect = lower value 0.96 | S. cerevisiae deletion strains, locus YKL190W, strain CNB1, stronger effect = lower value 1.01 | S. cerevisiae deletion strains, locus YKR001C, strain vps1, stronger effect = lower value 1.02 | S. cerevisiae deletion strains, locus YKR026C, strain gcn3, stronger effect = lower value 0.986 | S. cerevisiae deletion strains, locus YKR091W, strain srl3, stronger effect = lower value 0.965 | S. cerevisiae deletion strains, locus YLL001W, strain dnm1, stronger effect = lower value 0.984 | S. cerevisiae deletion strains, locus YLL026W, stronger effect = lower value 0.987 | S. cerevisiae deletion strains, locus YLL041C, strain sdh2, stronger effect = lower value 0.974 | S. cerevisiae deletion strains, locus YLR027C, strain aat2, stronger effect = lower value 0.969 | S. cerevisiae deletion strains, locus YLR039C, strain RIC1, stronger effect = lower value 1.05 | S. cerevisiae deletion strains, locus YLR058C, strain SHM2, stronger effect = lower value 1 | S. cerevisiae deletion strains, locus YLR102C, strain apc9, stronger effect = lower value 1.03 | S. cerevisiae deletion strains, locus YLR221C, strain rsa3, stronger effect = lower value 0.984 | S. cerevisiae deletion strains, locus YLR258W, strain gsy2, stronger effect = lower value 0.967 | S. cerevisiae deletion strains, locus YLR262C, strain YPT6, stronger effect = lower value 1.06 | S. cerevisiae deletion strains, locus YLR268W, strain sec22, stronger effect = lower value 1.01 | S. cerevisiae deletion strains, locus YLR320W, strain mms22, stronger effect = lower value 0.973 | S. cerevisiae deletion strains, locus YLR330W, strain CHS5, stronger effect = lower value 1.01 | S. cerevisiae deletion strains, locus YLR342W, strain FKS1 (second series), stronger effect = lower value 1 | S. cerevisiae deletion strains, locus YLR342W, strain FKS1, stronger effect = lower value 0.964 | S. cerevisiae deletion strains, locus YLR357W, strain rsc2, stronger effect = lower value 0.896 | S. cerevisiae deletion strains, locus YLR370C, strain arc18, stronger effect = lower value 0.964 | S. cerevisiae deletion strains, locus YLR371W, strain rom2, stronger effect = lower value 1.02 | S. cerevisiae deletion strains, locus YLR384C, strain iki3, stronger effect = lower value 0.973 | S. cerevisiae deletion strains, locus YLR418C, strain cdc73, stronger effect = lower value 1.03 | S. cerevisiae deletion strains, locus YML016C, strain PPZ1, stronger effect = lower value 1.01 | S. cerevisiae deletion strains, locus YML032C, strain rad52, stronger effect = lower value 1.03 | S. cerevisiae deletion strains, locus YML120C, strain ndi1, stronger effect = lower value 0.968 | S. cerevisiae deletion strains, locus YML124C, strain tub3, stronger effect = lower value 1.02 | S. cerevisiae deletion strains, locus YMR078C, strain ctf18, stronger effect = lower value 1.03 | S. cerevisiae deletion strains, locus YMR125W, strain sto1, stronger effect = lower value 1.01 | S. cerevisiae deletion strains, locus YMR129W, stronger effect = lower value 0.964 | S. cerevisiae deletion strains, locus YMR205C, strain PFK2, stronger effect = lower value 0.989 | S. cerevisiae deletion strains, locus YMR223W, strain ubp8, stronger effect = lower value 1 | S. cerevisiae deletion strains, locus YMR231W, strain pep5, stronger effect = lower value 0.942 | S. cerevisiae deletion strains, locus YMR263W, strain SAP30, stronger effect = lower value 1.02 | S. cerevisiae deletion strains, locus YMR307W, strain GAS1, stronger effect = lower value 0.947 | S. cerevisiae deletion strains, locus YNL067W, strain RPL9B, stronger effect = lower value 1.03 | S. cerevisiae deletion strains, locus YNL071W, strain lat1, stronger effect = lower value 0.973 | S. cerevisiae deletion strains, locus YNL128W, strain TEP1, stronger effect = lower value 0.96 | S. cerevisiae deletion strains, locus YNL153C, strain GIM3, stronger effect = lower value 0.998 | S. cerevisiae deletion strains, locus YNL233W, strain BNI4, stronger effect = lower value 0.994 | S. cerevisiae deletion strains, locus YNL248C, strain rpa49, stronger effect = lower value 1.02 | S. cerevisiae deletion strains, locus YNL250W, strain rad50, stronger effect = lower value 1.01 | S. cerevisiae deletion strains, locus YNL271C, strain bni1, stronger effect = lower value 1.01 | S. cerevisiae deletion strains, locus YNL298W, strain CLA4, stronger effect = lower value 1.04 | S. cerevisiae deletion strains, locus YNL307C, strain MCK1, stronger effect = lower value 1.03 | S. cerevisiae deletion strains, locus YNL322C, strain KRE1 (second series), stronger effect = lower value 0.967 | S. cerevisiae deletion strains, locus YNL322C, strain KRE1, stronger effect = lower value 1.01 | S. cerevisiae deletion strains, locus YNR049C, strain mso1, stronger effect = lower value 0.956 | S. cerevisiae deletion strains, locus YNR052C, strain pop2, stronger effect = lower value 1.02 | S. cerevisiae deletion strains, locus YOL006C, strain TOP1, stronger effect = lower value 1 | S. cerevisiae deletion strains, locus YOL012C, strain htz1 1.12 | S. cerevisiae deletion strains, locus YOL147C, strain pex11, stronger effect = lower value 1.02 | S. cerevisiae deletion strains, locus YOR001W, strain rrp6, stronger effect = lower value 0.939 | S. cerevisiae deletion strains, locus YOR061W, strain CKA2, stronger effect = lower value 1 | S. cerevisiae deletion strains, locus YOR069W, strain VPS5, stronger effect = lower value 1.01 | S. cerevisiae deletion strains, locus YOR070C, strain gyp1, stronger effect = lower value 0.986 | S. cerevisiae deletion strains, locus YOR080W, strain dia2, stronger effect = lower value 0.947 | S. cerevisiae deletion strains, locus YOR083W, strain WHI5, stronger effect = lower value 0.958 | S. cerevisiae deletion strains, locus YOR136W, strain idh2, stronger effect = lower value 1.02 | S. cerevisiae deletion strains, locus YOR144C, strain elg1, stronger effect = lower value 1.02 | S. cerevisiae deletion strains, locus YOR184W, strain ser1, stronger effect = lower value 1.03 | S. cerevisiae deletion strains, locus YOR265W, strain rbl2, stronger effect = lower value 0.984 | S. cerevisiae deletion strains, locus YOR290C, strain snf2, stronger effect = lower value 0.904 | S. cerevisiae deletion strains, locus YOR316C, strain cot1, stronger effect = lower value 1.02 | S. cerevisiae deletion strains, locus YPL055C, strain LGE1, stronger effect = lower value 0.974 | S. cerevisiae deletion strains, locus YPL078C, strain atp4, stronger effect = lower value 0.939 | S. cerevisiae deletion strains, locus YPL106C, strain sse1, stronger effect = lower value 0.87 | S. cerevisiae deletion strains, locus YPL240C, strain hsp82, stronger effect = lower value 0.971 | S. cerevisiae deletion strains, locus YPL241C, strain CIN2, stronger effect = lower value 0.987 | S. cerevisiae deletion strains, locus YPR119W, strain clb2, stronger effect = lower value 1.02 | S. cerevisiae deletion strains, locus YPR141C, strain kar3, stronger effect = lower value 1.02 | S. cerevisiae deletion strains, locus YPR163C, strain tif3, stronger effect = lower value 1.01 | S. cerevisiae deletion strains, locus YPR167C, strain met16, stronger effect = lower value 1.03 | S. cerevisiae deletion strains, strain wtn01, stronger effect = lower value 1.01 | S. cerevisiae strains, strain wild type, stronger effect = lower value 0.999
active: S. cerevisiae deletion strains, locus YLR262C, strain YPT6 (second series), stronger effect = lower value 0.817 | S. cerevisiae deletion strains, locus YMR058W, strain fet3, stronger effect = lower value 0.466 | S. cerevisiae deletion strains, locus YNL209W, strain ssb2, stronger effect = lower value 0.911 | S. cerevisiae deletion strains, locus YOR106W, strain vam3, stronger effect = lower value 0.773 | S. cerevisiae deletion strains, locus YOR270C, strain vph1, stronger effect = lower value 0.764 | S. cerevisiae deletion strains, locus YPL051W, strain arl3, stronger effect = lower value 0.867
